Reference: PubChem BioAssay (EPA / NIEHS)
The source made the active and inactive calls. How the source made its calls: active means hit-call score of the fitted dose curve at least 0.9, where 1 is the maximum; inactive means score below 0.9.

Key:
Conditions in all cases: mRNA level, 48 h; actives raise or lower the signal
[1] = read-out: CYP4A11 (gene 1579); assay: LTEA_HepaRG_CYP4A11: Life Technologies and Expression Analysis (LTEA) Assay for CYP4A11 using HepaRG (AID 2283486)
Summary of the method: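 Differentiated HepaRG cells, 48 h after plating, exposed in duplicate for 48 h to 8 half-log concentrations up to 100 uM in 0.5% DMSO in serum-free induction medium. CYP4A11 mRNA measured by TaqMan qRT-PCR, normalized to ACTB, GAPDH and POLR2A.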

[2] = read-out: Cytochrome P450 3A4 (Homo sapiens) (UniProt P08684); assay: LTEA_HepaRG_CYP3A4: Life Technologies and Expression Analysis (LTEA) Assay for CYP3A4 using HepaRG (AID 2283487)
Summary of the method: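 Differentiated HepaRG cells, plated 48 h, then dosed 48 h in serum-free induction medium with 0.5% DMSO, 8 half-log concentrations up to 100 uM, duplicate. CYP3A4 mRNA by qRT-PCR, normalized to ACTB/GAPDH/POLR2A; bidirectional fit versus DMSO.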

[3] = read-out: DNA damage-inducible transcript 3 (DDIT3), DDIT3 (gene 1649); assay: LTEA_HepaRG_DDIT3: Life Technologies and Expression Analysis (LTEA) Assay for DNA damage-inducible transcript 3 (DDIT3) using HepaRG (AID 2283488)
Summary of the method: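 Eight-point concentration-response (100 uM highest, half-log dilutions) in HepaRG, 48 h, duplicate wells. Endpoint: qRT-PCR mRNA, normalized (ACTB, GAPDH, POLR2A), bidirectional fitting with DMSO as baseline.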

[4] = read-out: Pro-epidermal growth factor (Homo sapiens) (UniProt P01133); assay: LTEA_HepaRG_EGF: Life Technologies and Expression Analysis (LTEA) Assay for Epidermal growth factor (EGF) using HepaRG (AID 2283489)
Summary of the method: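 HepaRG cells (~100,000/well, 48 h pre-culture) exposed in duplicate for 48 h in serum-free induction medium to 8 half-log concentrations up to 100 uM in 0.5% DMSO. EGF mRNA by qRT-PCR, normalized to ACTB/GAPDH/POLR2A; bidirectional fit versus DMSO.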

[5] = read-out: Early growth response protein 1 (EGR1) transcription factor, EGR1 (gene 1958); assay: LTEA_HepaRG_EGR1: Life Technologies and Expression Analysis (LTEA) Assay for Early growth response protein 1 (EGR1) transcription factor using HepaRG (AID 2283490)
Summary of the method: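 EGR1 expression change in human HepaRG after 48 h chemical exposure, assessed by housekeeping-normalized qRT-PCR; concentration-response up to 100 uM, fitted in both directions against DMSO controls.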

[6] = read-out: Ezrin (EZR), EZR (gene 7430); assay: LTEA_HepaRG_EZR: Life Technologies and Expression Analysis (LTEA) Assay for Ezrin (EZR) using HepaRG (AID 2283491)
Summary of the method: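 EZR transcript levels came from Fluidigm qRT-PCR and were normalized to three housekeeping genes after 48 h chemical exposure of HepaRG cells. Dosing used an 8-point half-log series with a 100 uM top concentration in 0.5% DMSO, tested in duplicate; both directions were fitted versus vehicle.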

[7] = read-out: Cytochrome P450 3A7 (Homo sapiens) (UniProt P24462); assay: LTEA_HepaRG_CYP3A7: Life Technologies and Expression Analysis (LTEA) Assay for CYP3A7 using HepaRG (AID 2283492)
Summary of the method: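 Differentiated HepaRG cells in serum-free induction medium exposed 48 h in duplicate to 8-point half-log series from 100 uM top in 0.5% DMSO. CYP3A7 mRNA by qRT-PCR, normalized to ACTB/GAPDH/POLR2A, bidirectional fit versus DMSO.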

[8] = read-out: CYP3A5 (gene 1577); assay: LTEA_HepaRG_CYP3A5: Life Technologies and Expression Analysis (LTEA) Assay for CYP3A5 using HepaRG (AID 2283493)
Summary of the method: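 Readout was CYP3A5 mRNA by qRT-PCR. HepaRG cultures were exposed for 48 h in serum-free induction medium to chemicals at up to 100 uM, and responses were fitted in both directions relative to DMSO vehicle.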

[9] = read-out: Fatty Acid-Binding Protein 1 (FABP1), FABP1 (gene 2168); assay: LTEA_HepaRG_FABP1: Life Technologies and Expression Analysis (LTEA) Assay for Fatty Acid-Binding Protein 1 (FABP1) using HepaRG (AID 2283494)
Summary of the method: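 Values reflect bidirectional concentration-response fitting of FABP1 mRNA change against 0.5% DMSO controls. Human HepaRG cultures received eight half-log doses (top 100 uM) for 48 h; expression quantified by TaqMan qRT-PCR with housekeeping-gene normalization.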

[10] = read-out: Cytochrome P450 4A22 (Homo sapiens) (UniProt Q5TCH4); assay: LTEA_HepaRG_CYP4A22: Life Technologies and Expression Analysis (LTEA) Assay for Cytochrome P450 4A22 (CYP4A22) using HepaRG (AID 2283495)
Summary of the method: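 Differentiated HepaRG cells in serum-free induction medium exposed 48 h in duplicate to eight half-log concentrations up to 100 uM in 0.5% DMSO. CYP4A22 mRNA quantified by TaqMan qRT-PCR, normalized to ACTB, GAPDH and POLR2A; bidirectional fit versus DMSO.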

[11] = read-out: Cytochrome P450 7A1 (Homo sapiens) (UniProt P22680); assay: LTEA_HepaRG_CYP7A1: Life Technologies and Expression Analysis (LTEA) Assay for Cytochrome P450 7A1 (CYP7A1) using HepaRG (AID 2283496)
Summary of the method: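 Using 0.5% DMSO as vehicle and baseline, chemicals were tested in duplicate over an 8-point range from 100 uM on HepaRG cells for 48 h; qRT-PCR signals were normalised to ACTB, GAPDH and POLR2A.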

[12] = read-out: Glutathione S-Transferase (GSTA2), GSTA2 (gene 2939); assay: LTEA_HepaRG_GSTA2: Life Technologies and Expression Analysis (LTEA) Assay for Glutathione S-Transferase (GSTA2) using HepaRG (AID 2283497)
Summary of the method: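 Oxidative-stress marker GSTA2 is quantified by TaqMan qRT-PCR in HepaRG cultures treated 48 h across an eight-point range to 100 uM. Expression is normalized to endogenous controls and compared with 0.5% DMSO vehicle.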

[13] = read-out: Glutamate-cysteine ligase catalytic (GCLC), GCLC (gene 2729); assay: LTEA_HepaRG_GCLC: Life Technologies and Expression Analysis (LTEA) Assay for Glutamate-cysteine ligase catalytic (GCLC) using HepaRG (AID 2283498)
Summary of the method: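 Oxidative-stress marker GCLC is measured as mRNA change in human HepaRG liver cells after 48 h chemical treatment in 0.5% DMSO, eight concentrations from 100 uM. Activity is fitted bidirectionally against vehicle.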

[14] = read-out: growth arrest and DNA damage 45 (GADD45G), GADD45G (gene 10912); assay: LTEA_HepaRG_GADD45G: Life Technologies and Expression Analysis (LTEA) Assay for growth arrest and DNA damage 45 (GADD45G) using HepaRG (AID 2283499)
Summary of the method: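 Differentiated human HepaRG cells, 48 h post-plating, exposed 48 h in serum-free induction medium to 8 half-log concentrations (top 100 uM, 0.5% DMSO) in duplicate. GADD45G mRNA measured by Fluidigm TaqMan qRT-PCR, normalized to ACTB, GAPDH, POLR2A; bidirectional fit versus DMSO.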

[15] = read-out: Glutamate-cysteine ligase regulatory (GCLM), GCLM (gene 2730); assay: LTEA_HepaRG_GCLM: Life Technologies and Expression Analysis (LTEA) Assay for Glutamate-cysteine ligase regulatory (GCLM) using HepaRG (AID 2283500)
Summary of the method: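 In this multiplexed HepaRG gene-expression assay, GCLM mRNA change after 48 h treatment (8 concentrations, max 100 uM) was scored against DMSO by bidirectional curve fitting.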

[16] = read-out: Glutathione S-transferase M3 (GSTM3), GSTM3 (gene 2947); assay: LTEA_HepaRG_GSTM3: Life Technologies and Expression Analysis (LTEA) Assay for Glutathione S-transferase M3 (GSTM3) using HepaRG (AID 2283501)
Summary of the method: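 Differentiated human HepaRG cells were exposed in duplicate for 48 h in serum-free induction medium, 8 points from 100 uM top in half-log steps, 0.5% DMSO. GSTM3 mRNA was measured by TaqMan qRT-PCR, normalized to ACTB, GAPDH and POLR2A; bidirectional fit versus DMSO.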

[17] = read-out: Heat shock 70 kDa protein 1 (HSPA1A), gene 3303; assay: LTEA_HepaRG_HSPA1A: Life Technologies and Expression Analysis (LTEA) Assay for Heat shock 70 kDa protein 1 (HSPA1A) using HepaRG (AID 2283502)
Summary of the method: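 An oxidative-stress marker readout: HepaRG cells treated 48 h in duplicate with an eight-point series (highest 100 uM) had HSPA1A mRNA quantified by TaqMan qRT-PCR. Activity was fitted in both directions using 0.5% DMSO as baseline.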

[18] = read-out: Hypoxia-inducible factor 1-alpha (Homo sapiens) (UniProt Q16665); assay: LTEA_HepaRG_HIF1A: Life Technologies and Expression Analysis (LTEA) Assay for Hypoxia-inducible factor 1 (HIF1A) Trancription factor using HepaRG (AID 2283503);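 further: HIF1A transcript by TaqMan qRT-PCR normalized to ACTB GAPDH and POLR2A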
Summary of the method: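 Gain- or loss-of-signal HIF1A mRNA changes are fitted against a DMSO baseline. HepaRG cultures receive eight concentrations, highest 100 uM, for 48 h in serum-free induction medium with 0.5% DMSO.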

[19] = read-out: 3-Hydroxy-3-Methylglutaryl-CoA Synthase 2 (HMGCS2), HMGCS2 (gene 3158); assay: LTEA_HepaRG_HMGCS2: Life Technologies and Expression Analysis (LTEA) Assay for 3-Hydroxy-3-Methylglutaryl-CoA Synthase 2 (HMGCS2) using HepaRG (AID 2283504)
Summary of the method: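 Human HepaRG cells in serum-free induction medium were exposed in duplicate for 48 h to 8-point half-log series from 100 uM top in 0.5% DMSO. HMGCS2 mRNA measured by TaqMan qRT-PCR, normalised to ACTB, GAPDH, POLR2A; bidirectional fit versus DMSO.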

[20] = read-out: HGF (gene 3082); assay: LTEA_HepaRG_HGF: Life Technologies and Expression Analysis (LTEA) Assay for Hepatocyte Growth Facto (HGF) using HepaRG (AID 2283505)
Summary of the method: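 Differentiated HepaRG cells in serum-free induction medium exposed 48 h in duplicate, 8 half-log concentrations from 100 uM in 0.5% DMSO. HGF mRNA by qRT-PCR, normalised to ACTB, GAPDH, POLR2A; bidirectional fitting.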

Measured: AC50

Chain of Hypoxia-inducible factor 1-alpha (Homo sapiens) (Q16665 whole entry, looked up): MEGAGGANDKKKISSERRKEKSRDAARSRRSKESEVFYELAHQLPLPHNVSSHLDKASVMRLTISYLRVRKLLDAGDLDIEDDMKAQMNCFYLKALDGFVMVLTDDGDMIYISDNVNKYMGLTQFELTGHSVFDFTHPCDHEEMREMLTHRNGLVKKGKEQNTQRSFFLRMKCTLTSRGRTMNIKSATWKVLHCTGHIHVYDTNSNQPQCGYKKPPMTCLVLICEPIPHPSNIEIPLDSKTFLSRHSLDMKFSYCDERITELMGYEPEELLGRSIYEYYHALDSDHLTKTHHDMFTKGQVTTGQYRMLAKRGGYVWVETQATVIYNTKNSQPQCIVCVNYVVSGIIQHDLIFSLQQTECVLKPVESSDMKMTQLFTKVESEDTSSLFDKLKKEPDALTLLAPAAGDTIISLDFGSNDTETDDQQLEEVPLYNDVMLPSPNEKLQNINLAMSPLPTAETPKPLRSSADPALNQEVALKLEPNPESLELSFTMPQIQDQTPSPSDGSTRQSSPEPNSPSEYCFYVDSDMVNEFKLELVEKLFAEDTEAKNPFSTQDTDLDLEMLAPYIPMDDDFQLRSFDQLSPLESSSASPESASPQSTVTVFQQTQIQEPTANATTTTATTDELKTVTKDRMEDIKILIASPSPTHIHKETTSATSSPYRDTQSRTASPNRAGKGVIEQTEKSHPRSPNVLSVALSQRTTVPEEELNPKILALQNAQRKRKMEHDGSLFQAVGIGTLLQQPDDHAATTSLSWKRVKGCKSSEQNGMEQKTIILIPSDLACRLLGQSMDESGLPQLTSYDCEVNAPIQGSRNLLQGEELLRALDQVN
Chain of Cytochrome P450 3A4 (Homo sapiens) (P08684 whole entry, looked up): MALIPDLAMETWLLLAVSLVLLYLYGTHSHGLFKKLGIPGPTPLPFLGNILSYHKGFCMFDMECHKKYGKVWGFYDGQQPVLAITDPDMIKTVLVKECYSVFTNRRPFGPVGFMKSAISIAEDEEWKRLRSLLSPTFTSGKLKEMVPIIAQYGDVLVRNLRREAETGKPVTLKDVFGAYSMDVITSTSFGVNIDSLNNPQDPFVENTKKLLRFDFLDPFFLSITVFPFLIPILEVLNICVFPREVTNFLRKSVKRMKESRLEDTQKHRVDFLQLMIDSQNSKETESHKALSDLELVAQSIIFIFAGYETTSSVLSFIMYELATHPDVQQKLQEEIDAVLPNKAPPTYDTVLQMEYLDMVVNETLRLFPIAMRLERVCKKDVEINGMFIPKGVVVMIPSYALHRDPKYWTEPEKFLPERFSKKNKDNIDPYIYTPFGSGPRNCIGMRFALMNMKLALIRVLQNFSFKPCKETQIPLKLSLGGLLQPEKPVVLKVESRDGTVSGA
Chain of Cytochrome P450 3A7 (Homo sapiens) (P24462 whole entry, looked up): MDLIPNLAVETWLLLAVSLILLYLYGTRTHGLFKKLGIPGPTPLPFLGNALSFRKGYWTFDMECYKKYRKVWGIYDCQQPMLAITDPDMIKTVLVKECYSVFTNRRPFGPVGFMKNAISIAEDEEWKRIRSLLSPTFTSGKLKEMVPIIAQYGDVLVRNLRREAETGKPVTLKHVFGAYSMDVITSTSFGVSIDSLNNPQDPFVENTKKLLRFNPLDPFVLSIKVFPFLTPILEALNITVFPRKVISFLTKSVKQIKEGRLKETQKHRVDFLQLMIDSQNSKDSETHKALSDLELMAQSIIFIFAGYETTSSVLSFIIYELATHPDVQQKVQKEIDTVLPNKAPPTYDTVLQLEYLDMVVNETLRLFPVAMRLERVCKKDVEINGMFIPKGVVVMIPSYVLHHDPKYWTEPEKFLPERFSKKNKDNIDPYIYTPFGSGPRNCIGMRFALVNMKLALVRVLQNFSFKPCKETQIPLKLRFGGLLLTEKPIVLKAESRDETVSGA

CSC(=O)c1cccc2nnsc12
inactive: all assays above

OB(O)O
inactive: all assays above

c1ccc(Nc2ccccc2)cc1
inactive: all assays above

CC(=O)[C@H]1CC[C@H]2[C@@H]3CCC4=CC(=O)CC[C@]4(C)[C@H]3CC[C@]12C
inactive: [6] | [15]
active: [1] 31.1 µM | [2] 36 µM | [3] 27.2 µM | [4] 82 µM | [5] 50 µM | [7] 30.1 µM | [8] 84.6 µM | [9] 35.8 µM | [10] 31.1 µM | [11] 26.8 µM | [12] 34.5 µM | [13] 91.1 µM | [14] 23 µM | [16] 93.1 µM | [17] 70.2 µM | [19] 29.2 µM

CCCCCCC(C)OC(=O)COc1nc(F)c(Cl)c(N)c1Cl (stereo not drawn)
not listed: [2]
inactive: all other assays above

CCN(CC)C(=O)c1cccc(C)c1
not listed: [2] | [7] | [15] | [20]
inactive: all other assays above
